This assay is described as follows: NCI Yeast Anticancer Drug Screen. Data for the mlh1 rad18 strain (AID 175). The following applies: S. cerevisiae mlh1 rad18 strain growth inhibition, active compounds read high. The method, then:
Growth inhibition of yeast strains with defined genetic alterations is measured as a screen for potential anti-cancer activity. Selected strains with alterations in DNA damage repair or cell cycle control were exposed to compounds and growth inhibition was measured relative to vehicle treated controls. The strain used in this assay is mlh1 rad18

[1] abbreviates: at 5.0 µM (retest, dose inferred, filed as 0.5).
Where [2] appears, read: at 50.0 µM (retest, dose inferred, filed as 5.0).

The panel holds about 79,000 compounds, 15% with a hit somewhere; the sample as a whole holds those more often. A number with no mark means an inactive call. Activity calls are given as the source filed them. No stated cut-off is given here; in the data, active means growth inhibition above about 70%; inactive means the rest.

Consider `c1ccc2c(c1)[nH]c1cc3ccncc3cc12`, for which the growth inhibition was -75% under setting [1], 56% under setting [2] and 61.7% (at 50.0 µM).
Turning to `O=C1NC(=O)N(c2ccc([N+](=O)[O-])cc2)C1=O`, the growth inhibition runs as follows: under setting [1], 0%; under setting [2], 7%; (at 50.0 µM) 10.2%.
In the same order, the values of `CC#Cc1cc2c(cc1O)CC[C@@H]1[C@@H]2CC[C@]2(C)[C@@H](O)CC[C@@H]12` are 29%, 99% (active) and 93.3% (active).
As to `C1=NCCN=Cc2ccccc2NCCNc2ccccc21`, the growth inhibition is, setting by setting: under setting [1], -3%; under setting [2], -2%; (at 50.0 µM) 69%.
In the same order, the values of `Cc1ccc(N)c(Cc2c(O)ccc3ccccc23)c1` are 1%, 82% (active) and 98.6% (active).
Regarding `O=C(O/N=C1/CCC/C1=C\c1ccccc1)c1ccccc1`, the growth inhibition is, setting by setting: under setting [1], 57%; under setting [2], 98% (active); (at 50.0 µM) 98.3% (active).
On to `CC(C)C(OC(=O)c1ccc(NCc2cc(O)ccc2O)cc1)C(C)C`, for which the growth inhibition reads like this: under setting [1], 27%; under setting [2], 99% (active); (at 50.0 µM) 86% (active).
For the compound `CN(C)/N=C(/CC(O)(C(F)(F)F)C(F)(F)F)c1ccc([N+](=O)[O-])cc1`, the growth inhibition runs as follows: under setting [1], 25%; under setting [2], 21%; (at 50.0 µM) -16.4%.
Take `O=C(O)[C@@H]1CCCC[C@@H]1C(=O)N(C1CCCCC1)C1CCCCC1`: the growth inhibition is -39% under setting [1], 89% (active) under setting [2] and 0.5% (at 50.0 µM).
With `CSC(=S)N/N=C(\C)c1nccnc1C`, the growth inhibition under setting [1] was 5%, the growth inhibition under setting [2] was 98% (active) and the growth inhibition (at 50.0 µM) was 98.9% (active).
In the same order, the values of `CC(/C=C/c1cccs1)=N\C(=S)NC(N)=S` are -5%, 12% and 25.9%.
For the compound `CCCCNCCCCCCCCCCCl`, the growth inhibition is, setting by setting: under setting [1], 84% (active); under setting [2], 99% (active); (at 50.0 µM) 98% (active).
As for `O=C(O)C1C(C(=O)O)C23CC2(C(=O)O)C2(C(=O)O)CCC3=C3CCCC312` (configuration not stated), the growth inhibition reads like this: under setting [1], -3%; under setting [2], 100% (active); (at 50.0 µM) 67.8%.
`C[N+]12CC3C4CC(C3C1)C2C4` (configuration not stated): the growth inhibition reads like this: under setting [1], -23%; under setting [2], -15%; (at 50.0 µM) 7.95%.

The values are drawn from PubChem BioAssay (NCI).
